Reference: PubChem BioAssay (NCATS)
Several values for one entry are separate records, joined by “and”; a condition that tells them apart may be missing. Equal entries are not always repeated. Inconclusive results are not listed. Activity calls are given as the source filed them. Unless noted, the call rests on the fitted dose curve; in most records, active means well fitted inhibition curve with a large enough effect; inconclusive means small, poorly fitted or top-dose-only effect; inactive means flat fitted curve, though single readings scatter.

Assays:
[1] = Drug repurposing screens with cells derived from glioblastoma tumor samples (AID 1345199); details: GBM patient neurospheres viability, ATP luminescence, 48 h; further: nearly all actives have a fitted effect of over 40% in size; further: potency means the concentration at half of the fitted maximal effect; on activity, negative = cell killing: on the % scale 0 is the no-effect control and ±100 the full control effect
In short: (§1)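 Primary testing used CD133+ neurospheres from four GBM patients, seven concentrations, 48 h exposure and ATP-based viability; confirmation added three slower-growing patient lines.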

[2] = system: astro; assay: as above; details: viability, ATP luminescence, 48 h; series mostly up to 45.9 µM
In short: as §1

[3] = target: Nuclear receptor subfamily 1 group I member 2 (Rattus norvegicus) (UniProt Q9R1A7); assay: qHTS assay for small molecule activators of the rat pregnane X receptor (rPXR) signaling pathway (AID 651751; call rule not given here; further: 0% is about no effect); details: rPXR reporter cells, luciferase (One-Glo), 24 h
[4] = at 45.9 µM (top of the series), tumour line B
[5] = at 45.9 µM (top of the series), tumour line D
[6] = at 46.1 µM (top of the series), tumour line C
[7] = at 20 µM (top of the series), tumour line C
[8] = at 21.2 µM (top of the series), tumour line B
[9] = at 21.2 µM (top of the series), tumour line D

Sequence of Nuclear receptor subfamily 1 group I member 2 (Rattus norvegicus) (Q9R1A7 whole entry, looked up): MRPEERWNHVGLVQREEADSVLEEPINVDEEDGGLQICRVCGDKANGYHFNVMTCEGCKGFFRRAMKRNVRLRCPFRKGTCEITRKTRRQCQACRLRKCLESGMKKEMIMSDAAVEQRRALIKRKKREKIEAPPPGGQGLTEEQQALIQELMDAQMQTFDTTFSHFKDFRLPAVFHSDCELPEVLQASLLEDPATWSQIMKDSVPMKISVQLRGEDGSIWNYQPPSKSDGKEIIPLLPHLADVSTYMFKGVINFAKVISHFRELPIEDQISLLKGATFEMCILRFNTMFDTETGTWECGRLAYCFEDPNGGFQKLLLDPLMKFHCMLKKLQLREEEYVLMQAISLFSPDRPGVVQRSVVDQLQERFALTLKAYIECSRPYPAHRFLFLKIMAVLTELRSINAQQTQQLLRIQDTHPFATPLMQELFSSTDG

C[C@H]1O[C@H](O[C@H]2[C@H](O)[C@@H](O)[C@@H](O[C@H]3[C@H](O)[C@@H](O)[C@H](O)O[C@@H]3CO)O[C@@H]2CO)[C@H](O)[C@@H](O)[C@@H]1N[C@H]1C=C(CO)[C@@H](O)[C@H](O)[C@H]1O
inactive: activity, negative = cell killing [1, 4] -6.62% | activity, negative = cell killing [1, 5] 5.79% | activity, negative = cell killing [1, 6] -10.2% | Potency [2]

CC(C)(O)c1ccccc1CC[C@@H](SCC1(CC(=O)O)CC1)c1cccc(/C=C/c2ccc3ccc(Cl)cc3n2)c1
inactive: activity, negative = cell killing [1, 4] -2.34% | activity, negative = cell killing [1, 5] -14.4% | activity, negative = cell killing [1, 6] -19.5%
active: Potency [2] 20 µM

C[C@@H]1CC[C@@]2(OC1)O[C@H]1C[C@H]3[C@@H]4CC[C@H]5C[C@@H](O)CC[C@]5(C)[C@H]4CC(=O)[C@]3(C)[C@H]1[C@@H]2C
inactive: activity, negative = cell killing [1, 7] -26.8% | activity, negative = cell killing [1, 8] -15.7% | activity, negative = cell killing [1, 9] -22.8% | Potency [2]

O=C(O)Cc1sc(-c2ccccc2)nc1-c1ccc(Cl)cc1
inactive: activity, negative = cell killing [1, 5] -34% and -7.66% | activity, negative = cell killing ([1]; at 46 µM (top of the series), tumour line A) -38.9% | activity, negative = cell killing [1, 6] -4.36% and -11.1% | Potency [2]

COc1ccc2c(c1)C(=O)N(CCc1ccc(S(=O)(=O)NC(=O)NC3CCCCC3)cc1)C(=O)C2(C)C
inactive: activity, negative = cell killing [1, 7] -4.28% | activity, negative = cell killing [1, 8] -10.5% | activity, negative = cell killing [1, 9] -7.62% | Potency [2]

CCCCOC(=O)c1ccc(O)cc1
inactive: activity, negative = cell killing [1, 4] -17.3% | activity, negative = cell killing [1, 5] -11.1% | activity, negative = cell killing [1, 6] 26.3% | Potency [2] | max response [3] -8.55% and 2.81%
